Data from PubChem BioAssay.
For some of these results: Results with a measured potency or affinity are listed apart. The list shows a part of the results. Active and inactive are the calls of the source.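 Rule for the calls, unless noted: active = hit in primary screen, with calcium signal over 5 SD above buffer well mean in both duplicates; inactive = the rest.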

What was measured:
[1] = parental HEK293 membrane potential modulation, confirmation, counter-screen for TRPC6 modulator project, cell-based (AID 488924;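 active = membrane potential signal moves up or down beyond 5 SD from buffer-only wells, on both duplicate plates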); details: parental HEK293, membrane potential dye fluorescence; at 10 µM
[2] = modulation of acetylcholine-evoked membrane potential, parental HEK293, confirmation, counter-screen for TRPC6 modulator project, cell-based, second counter-screen, membrane potential dye (AID 488926;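 active = membrane potential signal drops by more than 5 SD from the mean control signal, in both duplicate plates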;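 note: plate controls were acetylcholine ECmax control wells for no effect and buffer only wells for full effect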); details: parental HEK293, membrane potential dye fluorescence, at 10 µM, after compound, maximal acetylcholine stimulation; stronger effect = higher value
[3] = system: Transient receptor potential cation channel subfamily C member 4 (mouse); test: TRPC4 modulation by TRPC6 hit compounds, confirmation, selectivity assay for TRPC6 modulator project, cell-based, HEK293 TRPC4/mu-opioid, membrane potential dye, mouse (AID 488927;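 active = membrane potential signal moved up or down beyond 5 SD of buffer control wells, in both duplicate plates, actives on both sides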;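 for percent change from control (negative = decrease, positive = increase): plate controls were assay buffer wells for no effect and DAMGO maximal-effect wells for full effect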); details: membrane potential fluorescence, at 10 µM
[4] = system: TRPC4 (transient receptor potential cation channel C4), mouse; test: TRPC4 inhibition by TRPC6 hit compounds, confirmation, selectivity assay for TRPC6 modulator project, cell-based, second screen, HEK293 TRPC4/mu-opioid, membrane potential dye (AID 488928;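 active = drop in membrane potential signal beyond 5 SD of the control wells in both duplicate plates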;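 note: TRPC4 counter screen for TRPC6 hits run under conditions tuned for TRPC6 not TRPC4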); details: membrane potential dye fluorescence, at 10 µM, stimulated with maximal-effect DAMGO; stronger effect = higher value
[5] = target: Short transient receptor potential channel 6 (Mus musculus) (UniProt Q61143); test: mouse TRPC6 channel inhibitors, confirmation, HEK293 cells, membrane potential dye, duplicate (AID 488960;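 active = fluorescence ratio falls more than 5 SD below the full-stimulation control mean, in both duplicate runs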;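 for inhibition: integrated fluorescence ratio of peak minus minimum over baseline after agonist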); details: ACh-evoked depolarization, at 10 µM; stronger effect = higher value
Short transient receptor potential channel 6 (Mus musculus), sequence (Q61143 whole entry, looked up): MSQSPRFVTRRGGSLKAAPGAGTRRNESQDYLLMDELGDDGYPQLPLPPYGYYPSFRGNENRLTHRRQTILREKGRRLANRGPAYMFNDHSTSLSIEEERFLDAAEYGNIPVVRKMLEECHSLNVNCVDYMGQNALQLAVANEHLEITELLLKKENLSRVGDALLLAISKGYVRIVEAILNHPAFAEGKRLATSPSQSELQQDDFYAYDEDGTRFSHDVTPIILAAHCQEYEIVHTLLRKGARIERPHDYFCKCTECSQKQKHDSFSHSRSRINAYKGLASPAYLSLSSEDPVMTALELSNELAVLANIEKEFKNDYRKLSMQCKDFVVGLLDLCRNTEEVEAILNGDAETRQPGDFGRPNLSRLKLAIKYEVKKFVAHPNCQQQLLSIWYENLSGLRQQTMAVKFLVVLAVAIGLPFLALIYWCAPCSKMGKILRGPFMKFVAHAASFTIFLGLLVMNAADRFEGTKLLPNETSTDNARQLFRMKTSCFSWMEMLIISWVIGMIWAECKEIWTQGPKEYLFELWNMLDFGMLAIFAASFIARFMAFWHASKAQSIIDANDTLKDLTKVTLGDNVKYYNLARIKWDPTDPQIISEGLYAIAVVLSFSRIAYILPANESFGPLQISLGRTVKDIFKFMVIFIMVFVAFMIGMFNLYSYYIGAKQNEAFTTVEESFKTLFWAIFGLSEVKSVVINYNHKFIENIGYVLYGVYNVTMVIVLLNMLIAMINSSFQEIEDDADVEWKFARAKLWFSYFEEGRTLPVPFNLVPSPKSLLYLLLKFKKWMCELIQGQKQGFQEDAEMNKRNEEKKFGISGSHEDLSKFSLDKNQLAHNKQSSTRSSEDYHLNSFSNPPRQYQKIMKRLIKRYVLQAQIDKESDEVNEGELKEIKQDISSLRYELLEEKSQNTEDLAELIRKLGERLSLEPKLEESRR

[6] = target: Short transient receptor potential channel 6 (Mus musculus) (UniProt Q61143); test: mouse TRPC6 channel activators, confirmation, HEK293 cells, membrane potential dye, duplicate (AID 488961;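 active = ratio signal rise beyond 5 SD above unstimulated control wells' mean, seen in both duplicate runs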); details: HEK293-TRPC6 membrane potential dye fluorescence, FDSS; at 10 µM
[7] = system: TRPC4 beta (transient receptor potential cation channel C4), mouse; test: activators of mouse TRPC4 channel, confirmation, cell-based, Fluo4 calcium, HEK293 TRPC4beta/mu-opioid, duplicates, 10 µM (AID 2426;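 active = fluorescence ratio normalized to control raised more than 50% in primary screen plus both repeat runs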;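 for activation: percent rise of integrated ratio over buffer wells lacking compound which define 0%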); details: Fluo4 calcium fluorescence, at 10 µM; stronger effect = higher value
[8] = system: transient receptor potential cation channel C4 beta (TRPC4), mouse; test: activators of mouse TRPC4 channel, confirmation, cell-based, second round, Fluo4, HEK293 TRPC4beta/mu-opioid, 1 µM (AID 2461;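 active = primary screen active and over 50% activation in each of two duplicate runs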;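 for activation: 0% = wells without test compound as baseline of integrated fluorescence ratio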); details: Fluo4 calcium fluorescence, at 1 µM; stronger effect = higher value
[9] = system: TRPC4 (transient receptor potential cation channel C4 beta), mouse; test: positive allosteric modulators of mouse TRPC4, confirmation, cell-based, second round, Fluo-4, HEK293 TRPC4beta/mu-opioid, 1 µM (AID 2554;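 active = primary screen hit whose fluorescence ratio, in both repeats, exceeds the weak agonist control mean by 3 SD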); details: DAMGO EC20, Fluo-4 calcium flux, at 1 µM; stronger effect = higher value
[10] = system: TRPC4 beta (transient receptor potential cation channel C4), mouse; test: positive allosteric modulators of mouse TRPC4, confirmation, cell-based, Fluo-4, HEK293 TRPC4beta/mu-opioid (AID 2555;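 active = primary screen hit whose calcium fluorescence ratio, in both repeats, exceeds the weak agonist control mean by 3 SD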); details: DAMGO EC20, Fluo-4 calcium flux, at 10 µM; stronger effect = higher value
[11] = target: Short transient receptor potential channel 4 (Mus musculus) (UniProt Q9QUQ5); test: inhibitors of mouse TRPC4 channel, confirmation, cell-based, Fluo4, HEK293 TRPC4beta/mu-opioid (AID 2636;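 active = calcium signal cut by more than 3 SD below the full-agonist control yet still positive, in both repeats and the earlier primary screen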); details: DAMGO, Fluo4 calcium flux, at 10 µM; stronger effect = higher value
Short transient receptor potential channel 4 (Mus musculus), sequence (Q9QUQ5 whole entry, looked up): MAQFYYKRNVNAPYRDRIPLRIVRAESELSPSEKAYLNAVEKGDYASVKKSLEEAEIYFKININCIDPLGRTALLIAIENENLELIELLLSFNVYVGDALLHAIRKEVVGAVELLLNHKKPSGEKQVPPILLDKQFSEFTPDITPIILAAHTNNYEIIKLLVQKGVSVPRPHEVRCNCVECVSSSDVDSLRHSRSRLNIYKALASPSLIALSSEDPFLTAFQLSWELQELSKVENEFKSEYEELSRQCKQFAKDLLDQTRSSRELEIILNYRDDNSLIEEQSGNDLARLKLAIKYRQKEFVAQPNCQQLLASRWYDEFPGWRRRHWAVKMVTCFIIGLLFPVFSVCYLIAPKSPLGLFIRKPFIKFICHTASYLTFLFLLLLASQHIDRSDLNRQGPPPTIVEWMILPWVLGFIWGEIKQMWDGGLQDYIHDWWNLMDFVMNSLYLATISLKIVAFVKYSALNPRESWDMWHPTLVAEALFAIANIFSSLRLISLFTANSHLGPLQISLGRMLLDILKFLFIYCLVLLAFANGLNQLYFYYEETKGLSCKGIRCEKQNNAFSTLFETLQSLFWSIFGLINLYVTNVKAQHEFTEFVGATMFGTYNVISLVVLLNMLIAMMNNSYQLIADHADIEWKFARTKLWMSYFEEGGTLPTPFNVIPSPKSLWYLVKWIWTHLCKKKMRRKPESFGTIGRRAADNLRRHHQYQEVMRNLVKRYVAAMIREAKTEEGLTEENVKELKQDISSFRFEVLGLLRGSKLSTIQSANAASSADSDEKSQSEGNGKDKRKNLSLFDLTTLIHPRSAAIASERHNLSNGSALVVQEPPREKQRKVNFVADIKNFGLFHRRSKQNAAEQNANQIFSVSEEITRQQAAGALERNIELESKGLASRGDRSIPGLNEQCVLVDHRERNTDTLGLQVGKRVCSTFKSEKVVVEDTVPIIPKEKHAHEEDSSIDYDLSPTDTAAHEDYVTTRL

[12] = target: Short transient receptor potential channel 4 (Mus musculus) (UniProt Q9QUQ5); test: inhibitors of mouse TRPC4 channel, confirmation, cell-based, second round, Fluo4, HEK293 TRPC4beta/mu-opioid, 1 µM (AID 2637;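 active = calcium signal ratio cut to more than 3 SD under the fully stimulated control mean yet still positive, in both repeats and the primary screen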); details: Fluo4 calcium flux, DAMGO, at 1 µM; stronger effect = higher value
[13] = target: Short transient receptor potential channel 4 (Mus musculus) (UniProt Q9QUQ5); test: TRPC4 positive allosteric modulators, dose response, cell-based, HEK293 TRPC4/mu-opioid, Fluo-4 calcium, EC20 DAMGO (AID 434941;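 active = earlier screen potentiator hit that boosts the TRPC4 ion channel at some dose, with a dose response; inactive = no potentiation, no dose response, or not a prior hit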;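 note: calcium entry triggered by an EC20 dose of DAMGO at the co-expressed mu-opioid receptor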); details: HEK293 TRPC4/mu-opioid cells, Fluo-4 calcium fluorescence; series mostly up to 20 µM
[14] = target: Short transient receptor potential channel 4 (Mus musculus) (UniProt Q9QUQ5); test: mouse TRPC4 channel inhibitors, dose response, cell-based, HEK293 TRPC4/mu-opioid, Fluo-4 calcium (AID 434942;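 active = primary screen inhibitor hit that blocks the TRPC4 channel at some tested dose, yielding a dose curve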); details: HEK293 TRPC4/mu-opioid cells, DAMGO-evoked Fluo-4 calcium ratio; series mostly up to 20 µM
[15] = target: Short transient receptor potential channel 6 (Mus musculus) (UniProt Q61143); test: inhibition of mouse TRPC6 channel, confirmation, selectivity assay for TRPC4 inhibitor project, cell-based, HEK293, membrane potential dye, duplicate (AID 434948;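 active = active in primary screen and both duplicates, each dropping signal beyond three positive-control SD with fluorescence still positive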); details: HEK293 TRPC6, membrane potential dye fluorescence, at 10 µM; inhibition: stronger effect = higher value, stimulated with maximal-effect acetylcholine unless noted; outcome: stimulated with maximal-effect acetylcholine unless noted
[16] = target: Short transient receptor potential channel 6 (Mus musculus) (UniProt Q61143); test: activation of mouse TRPC6 channel, confirmation, selectivity assay for TRPC4 activator project, cell-based, HEK293, membrane potential dye, duplicate (AID 434950;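 active = membrane potential signal rise above negative control mean plus 3 SD in both duplicates, also active in the earlier TRPC4 screen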;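 for activation: 0% = buffer only wells and 100% = acetylcholine maximal-effect wells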); details: HEK293 TRPC6, membrane potential fluorescence, at 10 µM; stronger effect = higher value
[17] = target: Short transient receptor potential channel 6 (Mus musculus) (UniProt Q61143); test: TRPC6 potentiation by TRPC4 potentiator hits, confirmation, selectivity assay for TRPC4 potentiator project, HEK293 cells, membrane potential dye, duplicate (AID 434952;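 active = compound raising the membrane signal above positive-control mean plus 3 SD in both repeats, and a primary screen hit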); details: HEK293 TRPC6, membrane potential dye fluorescence, at 10 µM; maximal acetylcholine added after compound unless noted
[18] = target: Short transient receptor potential channel 4 (Mus musculus) (UniProt Q9QUQ5); test: calcium flux activators in TRPC4/5HT1a cells, counter-screen for TRPC4 activator project, cell-based, second counter screen, HEK293 TRPC4/5HT1a, Fluo-4 (AID 434977;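 active = calcium signal rise above buffer-control mean plus 5 SD in both duplicates, and also a hit in the primary screen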;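 for activation: plate controls were assay buffer for no effect and maximal serotonin response for full effect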); details: Fluo-4 calcium flux, at 10 µM; stronger effect = higher value
[19] = calcium flux inhibitors in TRPC4/5HT1a cells, confirmation, counter-screen for TRPC4 inhibitor project, cell-based, second counter screen, HEK293 TRPC4/5HT1a, Fluo-4 (AID 434978;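 active = primary screen active whose calcium signal fell more than 3 SD beyond the full-serotonin control mean in both duplicate plates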;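 note: serotonin given first at submaximal then at maximal dose after compound preincubation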); details: Fluo-4 calcium flux, at 10 µM; inhibition: stronger effect = higher value, serotonin added to trigger calcium flux unless noted; outcome: serotonin added to trigger calcium flux unless noted
[20] = system: TRPC4 (mouse), co-expressed with 5HT1a in HEK293; test: calcium flux potentiators in TRPC4/5HT1a cells, confirmation, counter-screen for TRPC4 potentiator project, cell-based, second counter screen, HEK293 TRPC4/5HT1a, Fluo-4 (AID 434979;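 active = signal rise over 3 SD above mean of control wells given weak agonist, in both repeats and first screen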); details: Fluo-4 calcium flux, at 10 µM; outcome: serotonin added at its EC20 dose unless noted; potentiation: stronger effect = higher value, serotonin added at its EC20 dose unless noted
[21] = calcium flux activation in mu-opioid HEK293 cells, confirmation, counter-screen for TRPC4 activator project, cell-based, HEK293 mu-opioid receptor line (AID 449723); details: Fluo-4 calcium fluorescence, at 10 µM; stronger effect = higher value;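 note: counter screen cells carry the mu-opioid receptor alone and lack TRPC4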
[22] = calcium flux enhancement in mu-opioid HEK293 cells, confirmation, counter-screen for TRPC4 allosteric potentiator project, cell-based, HEK293 mu-opioid receptor line (AID 449724;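 active = calcium signal rise more than 3 SD above the low-dose agonist control mean, in both duplicate plates and the primary screen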); details: Fluo-4 calcium flux, at 10 µM; compound added before EC20 DAMGO stimulus unless noted
[23] = target: Short transient receptor potential channel 4 (Mus musculus) (UniProt Q9QUQ5); test: mouse TRPC4 membrane potential modulation by TRPC6 hits, confirmation, selectivity assay for TRPC6 inhibitor project, cell-based, second specificity screen, HEK293 TRPC4/mu-opioid (AID 2776;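 active = compounds whose fluorescence signal differed from control wells by over 3 SD, either direction, in both duplicate plates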); details: HEK293 TRPC4/MOR, membrane potential dye fluorescence; at 10 µM; stronger effect = higher value; channel activated by saturating DAMGO dose
[24] = system: transient receptor potential cation channel C4 (TRPC4), mouse; test: mouse TRPC4 modulation by TRPC6 hits, confirmation, selectivity assay for TRPC6 inhibitor project, cell-based, HEK293 TRPC4/mu-opioid, membrane potential dye (AID 2777;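 active = rise or fall in signal beyond 3 SD of buffer-only wells in both replicate plates, either sign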;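 note: integrated kinetic ratio of fluorescence range over baseline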); details: membrane potential fluorescence, at 10 µM
[25] = nonspecific membrane potential effects, parental HEK293, confirmation, counter-screen for TRPC6 inhibitor project, cell-based, second counter screen (AID 2779;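 active = membrane potential signal moving either way by over 3 SD of the maximum-effect control, in both duplicate plates, meaning non-specific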); details: parental HEK293 membrane potential dye fluorescence; at 10 µM; maximal acetylcholine challenge after compound addition
[26] = membrane potential modulation in parental HEK293, confirmation, counter-screen for TRPC6 inhibitor project, cell-based (AID 2780;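 active = membrane potential signal shifting up or down by more than 3 SD of buffer-only wells, on both duplicate plates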;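 for membrane potential signal change: plate controls were buffer EC0 wells for no effect and acetylcholine ECmax wells for full effect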); details: parental HEK293 membrane potential dye fluorescence; at 10 µM

CN1CCN(c2cc(N3CCNCC3)ccc2[N+](=O)[O-])CC1
inactive: outcome [6]
active: membrane potential signal change [1] -426% | inhibition [2] 102% | percent change from control (negative = decrease, positive = increase) [3] -68% | inhibition [4] 66.5% | inhibition [5] 72.5%

CCN1CCN(Cc2cc(Br)cc(Br)c2O)CC1
inactive: outcome [9] | outcome [10] | outcome [11] | outcome [12] | outcome [13] | outcome [14] | outcome [15] | outcome [17] | outcome [19] | outcome [20] | outcome [21] | outcome [22]
active: activation [7] 221% | activation [8] 133% | activation [16] 38.5% | activation [18] 70.3%

COc1ccc(CNCCc2ccc3c(c2)OCO3)cc1Br
active: activation [7] 141% | activation [16] 47.5% | activation [18] 27.3%
inactive: outcome [8] | outcome [9] | outcome [10] | outcome [11] | outcome [12] | outcome [13] | outcome [14] | outcome [15] inactive [setting not given] | outcome [17] inactive [setting not given] | outcome [19] inactive [setting not given] | outcome [20] inactive [setting not given] | outcome [21] | outcome [22] inactive [setting not given]

CCCCCCCCCCCCn1ccc(=N)cc1
active: inhibition [23] 66% | activity change, negative = inhibition [24] -9.73% | membrane potential signal change [26] -166% | inhibition [5] 56.1%
inactive: outcome [25] | outcome [6]

COc1cc2c3cc1Oc1cc(ccc1O)C[C@@H]1c4c(cc(OC)c(O)c4Oc4ccc(cc4)C[C@H]3N(C)CC2)CCN1C
inactive: outcome [8] | outcome [9] | outcome [10] | outcome [11] | outcome [12] | outcome [13] | outcome [14] | outcome [15] | outcome [17] | outcome [18] | outcome [19] | outcome [20] | outcome [21] | outcome [22]
active: activation [7] 69% | activation [16] 26%

COc1ccc(C(CNC(=O)CCc2ccsc2)N(C)C)cc1 (centres undefined)
inactive: outcome [9] | outcome [10] | outcome [11] | outcome [12] | outcome [13] | outcome [14] | outcome [15] | outcome [17] | outcome [18] | outcome [19] | outcome [20] | outcome [21] | outcome [22]
active: activation [7] 67% | activation [8] 129% | activation [16] 45.5%

Nc1cc(N2CCNCC2)ccc1[N+](=O)[O-]
inactive: outcome [9] | outcome [10] | outcome [11] | outcome [12] | outcome [14] | outcome [15] | outcome [16] | outcome [17] | outcome [19] | outcome [21] | outcome [22]
active: activation [7] 199% | activation [8] 84% | activation [18] 10.7% | potentiation [20] 38.4%

COc1ccccc1CC(=O)N1CCN(CCc2ccccc2)CC1
inactive: outcome [8] | outcome [9] | outcome [10] | outcome [11] | outcome [12] | outcome [13] | outcome [14] | outcome [15] | outcome [17] | outcome [19] | outcome [20] | outcome [21] | outcome [22]
active: activation [7] 79% | activation [16] 48.5% | activation [18] 13.4%

CCOC(=O)C1(CCc2ccccc2)CCN(Cc2csc(C(C)=O)c2)CC1
inactive: outcome [7] | outcome [8] | outcome [9] | outcome [10] | outcome [11] | outcome [12] | outcome [13] | outcome [14] | outcome [15] | outcome [17] | outcome [18] | outcome [19] | outcome [20] | outcome [21] | outcome [22]
active: activation [16] 57.5%

COc1ccc(C(=O)C2CCCN(C3CSCCSC3)C2)cc1OC (centres undefined)
inactive: outcome [9] | outcome [10] | outcome [11] | outcome [12] | outcome [13] | outcome [14] | outcome [15] | outcome [17] | outcome [19] | outcome [20] | outcome [21] | outcome [22]
active: activation [7] 166% | activation [8] 86% | activation [16] 33.5% | activation [18] 87.7%

CC1=CC(=Cc2sc3ccccc3[n+]2C)C=C(C)O1
active: inhibition [2] 131% | inhibition [5] 73%
inactive: outcome [1] | outcome [3] | outcome [4] | outcome [6]

CC1CN(c2ccc([N+](=O)[O-])c3cccnc23)CC(C)N1 (centres undefined)
active: activation [7] 108% | activation [8] 81% | activation [18] 35.7%
inactive: outcome [9] | outcome [10] | outcome [11] | outcome [12] | outcome [13] | outcome [14] | outcome [15] | outcome [16] | outcome [17] | outcome [19] | outcome [20] | outcome [21] | outcome [22]

O=[N+]([O-])c1ccc(N2CCNCC2)c2ncccc12
inactive: outcome [11] | outcome [12] | outcome [13] | outcome [14] | outcome [15] | outcome [16] | outcome [17] | outcome [19] | outcome [21] | outcome [22]
active: activation [7] 69% | activation [8] 64% | potentiation [9] 19% | potentiation [10] 23% | activation [18] 38% | potentiation [20] 11%

COc1cccc(-c2nc3ccc(N4CCN(C)CC4)cc3[nH]2)c1
active: inhibition [23] 74%
inactive: outcome [24] | outcome [25] | outcome [26] | outcome [5] | outcome [6]

CCOC(=O)C1(CCc2ccccc2)CCN(Cc2ccc(NC(C)=O)cc2)CC1
inactive: outcome [9] | outcome [10] | outcome [11] | outcome [12] | outcome [13] | outcome [14] | outcome [15] | outcome [17] | outcome [18] | outcome [19] | outcome [20] | outcome [21] | outcome [22]
active: activation [7] 83% | activation [8] 90% | activation [16] 41.5%
